In PubChem BioAssay AID720513 (Broad Institute, 2013):
Out of some 2,100 compounds screened, about 480 (23%) were called active. Inconclusive results (about 5%) are left out.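 How the source made its calls: active means fitted curve reaches 40% activation at or below the top valid concentration, in every replicate test; inconclusive means replicate tests disagree on the call; inactive means the rest, including activity in the opposite direction.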 These entries were drawn from the full list. Results with a measured potency or affinity are listed apart.

experiment: PGC1a acetylation increase, cellular AlphaLISA – cell-based, cherry-picked samples, set 6, dose response (AID 720513); conditions: U2OS PGC1a acetylation AlphaLISA, overnight, 0 = neutral, -100 = inhibitor control; series mostly up to 19.5 µM; activation (acetylation increase): at the top concentration;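 further: cells made to overexpress flag tagged PGC1a plus GCN5 acetyltransferase by viral infection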

Activation (acetylation increase), inactive:
COC(=O)Cn1ccc(-c2ccc(Cl)cc2)c(C#N)c1=O 7.9%
NC(=O)COC(=O)CC(NC(N)=O)c1ccc(Cl)cc1 (stereo not given) -8.85%
C[C@@H]1CN([C@H](C)CO)C(=O)CCCn2nncc2CO[C@@H]1CN(C)S(=O)(=O)c1cn(C)cn1 11%
Cc1ccccc1C(=O)Nc1ccc(C(=O)O)cc1NC(=O)c1ccccc1C 0.246% [at 10 µM]
Cc1ccc(NC2=C([N+](=O)[O-])CS(=O)(=O)C2)cc1 1.18%
O=C(COC(=O)C1CC2CCCC(C1)C2=O)Nc1ccc(F)c(Cl)c1 (stereo not given) 9.21%
COc1ccccc1/C=C(/C(=O)OCC(=O)NCc1ccccc1)c1ccccc1 -8.24%
S=c1sc2c(Cl)ncnc2n1-c1ccccc1 -99%
CCCN(C)C[C@@H]1Oc2cc(C#C[C@H](C)O)ccc2S(=O)(=O)N([C@H](C)CO)C[C@@H]1C 27.6%
Cc1ccc(C)c(C(=O)Cn2ncc(Cl)c(Cl)c2=O)c1 -81.4%
COc1ccc(C#Cc2ccc([C@@H]3[C@H](CO)N4CCCCN(C(=O)Nc5ccccc5)C[C@@H]34)cc2)cc1 -94%
C[C@H]1CN([C@@H](C)CO)S(=O)(=O)c2ccc(-c3ccccc3)cc2O[C@@H]1CN(C)Cc1cccc(F)c1 -95.1%
C[C@H](CO)N1C[C@H](C)[C@@H](CN(C)Cc2ccc3c(c2)OCO3)Oc2cc(-c3cccc(C(=O)N(C)C)c3)ccc2S1(=O)=O -14.6%
CCCC#Cc1ccc2c(c1)O[C@@H](CN(C)Cc1ccc3c(c1)OCO3)[C@@H](C)CN([C@H](C)CO)S2(=O)=O 30%
COc1cccc(-c2ccc3c(c2)O[C@H](CN(C)Cc2ccncc2)[C@@H](C)CN([C@@H](C)CO)S3(=O)=O)c1 23.1% [at 21 µM]
C[C@H]1CN([C@@H](C)CO)S(=O)(=O)c2ccc(C#CCN(C)C)cc2O[C@H]1CN(C)Cc1ccc2c(c1)OCO2 24.2%
CC(C)CC#Cc1ccc2c(c1)O[C@@H](CN(C)Cc1ccc3c(c1)OCO3)[C@H](C)CN([C@H](C)CO)S2(=O)=O -87.7%
COc1ccccc1-c1ccc2c(c1)O[C@@H](CN(C)Cc1ccc3c(c1)OCO3)[C@@H](C)CN([C@H](C)CO)S2(=O)=O 39.1%
C[C@@H]1CN([C@H](C)CO)S(=O)(=O)c2ccc(-c3cncnc3)cc2O[C@H]1CN(C)Cc1cccnc1 4.68%
Cc1cccc(CC2CC(=O)N(C3CCCCC3)C2=O)c1 (stereo not given) -13.6%
CCCCn1c(=O)[nH]c(=O)c2c1nc(-c1ccc(OCCC)c(OCC)c1)n2C -10.5%
Oc1ccc(-c2nc(-c3ccc(O)c(O)c3)cs2)cc1 17.4%
Cc1cccc(COc2ccc(/C=C3/C(=O)N(C)C(=S)N3C)cc2)c1 -10.1%
COc1ccc(CCN(C)C(=O)CN2C(=O)NC3(CCCc4ccccc43)C2=O)cc1OC (stereo not given) 2.14%
O=C(Nc1cccc2c1CCCC2)c1ccccc1Br 9.7%
C/C(=C\C(=O)N1CCc2ccccc21)C(=O)O 0.143%
CC(C)(C)NCCC(O)c1cc(C(F)(F)F)nc2c(C(F)(F)F)cccc12 (stereo not given) 22.3%
CCN(CC)CC#CCOC(c1ccccc1)c1ccccc1 -2.02%
O=[N+]([O-])c1ccc(Oc2ccc(F)cc2)c2ccncc12 -22.8%
O=C(Nc1cc(C(F)(F)F)ccc1N1CCOCC1)c1ccccc1 4.26%
COc1ccc(Br)cc1S(=O)(=O)NCc1ccccc1 7.45%
O=C(O)CCCC(=O)Nc1ccc(Br)cc1C(=O)O -2.91%
CC(C)[C@H]1COCCS(=O)(=O)N1Cc1ccccc1F -26.2%
C[C@H](CO)N1C[C@H](C)[C@H](CN(C)S(=O)(=O)c2ccccc2C#N)OCc2cnnn2CCCC1=O -23.1%
CC1CC1C(=O)N(C)CC(=O)Nc1cccc(F)c1 (stereo not given) 22.2%
CCCN(C)C[C@@H]1Oc2cc(C#CC3CCCC3)ccc2S(=O)(=O)N([C@H](C)CO)C[C@@H]1C 14.2%
CCOCCCNC(=O)c1ccccc1SC 20.7%
Fc1cccc(CN2C[C@@H]3N[C@H](C2)[C@@H]3c2ccc(-c3cccc(F)c3)cc2)c1 -101%
Fc1cccc(-c2ccc([C@@H]3[C@@H]4CN(Cc5nccs5)C[C@H]3N4)cc2)c1 -53.8%
c1csc(CNc2ncnc3ccc(-c4ccoc4)cc23)c1 -26.5%
CCS(=O)(=O)c1ccc2oc(Nc3ccccc3Br)nc2c1 -16.6%
CCN1C(=O)CCCc2ccccc21 30.4%
O=C(NCC[C@@H]1CC[C@H](NS(=O)(=O)Cc2ccccc2)[C@H](CO)O1)C1CCC1 11.7%
Nc1nc(Nc2ccccc2)nc2ccccc12 -18.8%
CC(=O)c1ccc(Nc2cc(C)nc3ccc(C)cc23)cc1 -36.6%
CN(C)CC(=O)N1CCCCN2[C@@H](CO)[C@H](c3ccc(/C=C/c4ccccc4)cc3)[C@@H]2C1 -19%
Cc1ccc(NC(=O)COC(=O)COc2ccc(Cl)cc2)c([N+](=O)[O-])c1 6.12%
COC(=O)c1ccc(C(=O)OC)c(NC(=O)COC(=O)CCOc2ccc(C)cc2)c1 15.7%
Cc1cc(C)cc(OC(=O)CS(=O)c2ccc(C(F)(F)F)cc2[N+](=O)[O-])c1 (stereo not given) -36.4% [at 10 µM]
C[C@@H]1CCCCO[C@@H](CN(C)S(C)(=O)=O)[C@H](C)CN([C@@H](C)CO)C(=O)c2cc(NC(=O)c3ccccc3)ccc2O1 8.43%
COc1nc(OCCNS(=O)(=O)c2ccc(C)cc2)nc(N(C)C)n1 4.81%
Cc1ccc(CC(=O)Nc2nccs2)cc1 11.1%
O=C(Nc1nc(-c2ccc3ccccc3c2)cs1)c1ccc(N2C(=O)CCC2=O)cc1 -4.2%
C[C@H]1CN([C@@H](C)CO)C(=O)c2cc(NC(=O)Nc3cccc4ccccc34)ccc2O[C@H]1CN(C)S(=O)(=O)c1ccc(Cl)cc1 -6.46% [at 21 µM]
N#C[C@H]1[C@H](c2ccc(C#CC3CCCC3)cc2)[C@H](CO)N1C(=O)Cc1ccccn1 -55.6%
N#C[C@@H]1[C@@H](c2ccc(-c3ccccc3)cc2)[C@@H](CO)N1C(=O)Cc1ccncc1 -41%
C[C@H](CO)N1C[C@H](C)[C@H](CN(C)C(=O)NC2CCCCC2)Oc2cc(C#Cc3cccc(F)c3)ccc2S1(=O)=O -84.8%
CS(=O)(=O)c1sc2nc(-c3cccs3)cc(-c3ccccc3)c2c1N 36.2%
COc1ccc(NC(=O)c2ccc3c(c2)OCO3)cc1Cl -10.9%
COc1ccc(C(=O)Nc2cccc(S(C)(=O)=O)c2)cc1OC 14.5%
C[C@@H]1CN([C@@H](C)CO)C(=O)c2cc(C#CCN(C)C)cnc2O[C@H]1CN(C)Cc1ccc(F)cc1 22% [at 21 µM]
Fc1cccc(CN2C[C@@H]3N[C@H](C2)C3c2ccc(/C=C/c3ccccc3)cc2)c1 (stereo not given in full) -94.1%
CCOC(=O)c1oc2nc3c(cc2c1N)COC(C)(C)C3 36.1%
C[C@H]1CN([C@@H](C)CO)C(=O)c2cc(C#CC(C)(C)O)cnc2O[C@@H]1CN(C)C(=O)C1CCC1 4.88%
CC1CCCCN1C(=O)CN(C)S(=O)(=O)c1cccc2nsnc12 (stereo not given) -12%
O=C(Nc1ccc(F)cc1)C1CCCN1S(=O)(=O)c1cccc2nsnc12 (stereo not given) 2.69%
O=c1c2c3c(sc2n2cnnc2n1Cc1ccccc1)CN(Cc1ccccc1)CC3 29.5%
COC(=O)c1[nH]c2ccc(F)cc2c1NS(=O)(=O)c1ccc(OC)cc1OC -6.12%
O=C(C[C@H]1CC[C@@H](NC(=O)c2ccccc2)[C@H](CO)O1)Nc1ccc(-c2ccccc2)cc1 -60.5%
COc1ccc(CCN2C(=O)N(c3ccc(OC)cc3)C(=O)C2CC(=O)Nc2ccccc2)cc1 (stereo not given) 0.037%
CC(=O)c1ccc(N2CCN(C(=O)c3ccc4nc[nH]c4c3)CC2)cc1 16.3%
Cc1[nH]c2ccccc2c1C(=O)/C=C/c1ccccc1 -28.1%
CSc1nsc(SC)c1NC(=O)Nc1ccccc1C 25.9%
O=C(CN1C(=O)NC2(CCc3ccccc32)C1=O)c1ccc(Br)cc1 (stereo not given) 31% [at 10 µM]
CC1CCN(S(=O)(=O)c2ccc(Oc3ccc([N+](=O)[O-])cc3)cc2)CC1 36%
COCc1c(C(=O)Nc2cccc(S(=O)(=O)N3CCCCC3)c2)oc2ccccc12 21.3%
CCOc1ccc(NC(=O)c2cccc3c2C(=O)N(CCOC)C3)cc1 1.21%
COc1cccc(NC(=O)c2ccccc2-c2ccccc2C(=O)O)c1 11.2%
Cc1c(NC(=O)COC(=O)c2ccccc2O)c(=O)n(-c2ccccc2)n1C 15.7%
C[C@H]1CN([C@@H](C)CO)C(=O)Cc2cc(NS(C)(=O)=O)ccc2O[C@@H]1CN(C)Cc1ccc2c(c1)OCO2 1.57%
C[C@@H]1CN([C@H](C)CO)C(=O)Cc2cc(NC(=O)Nc3ccccc3)ccc2O[C@H]1CN(C)Cc1ccccc1 5.21% [at 21 µM]
C[C@@H]1CN([C@H](C)CO)C(=O)Cc2cc(NC(=O)Cc3ccccc3)ccc2O[C@@H]1CN(C)S(C)(=O)=O 14.9%
C[C@H]1CN([C@@H](C)CO)C(=O)Cc2cc(NC(=O)Nc3ccccc3)ccc2O[C@@H]1CN(C)Cc1ccccc1 -36.2%
C[C@H]1CCCCO[C@H](CN(C)Cc2ccc3c(c2)OCO3)[C@@H](C)CN([C@@H](C)CO)C(=O)c2cc(NC(=O)Nc3ccc(C(F)(F)F)cc3)ccc2O1 -95.8%
Cc1ccccc1Cn1cnc2c(nnn2Cc2ccc(F)cc2)c1=O -4.71%
O=C1Nc2c(Br)cc(Br)c3cccc1c23 1.42%
COc1ccc(-c2cnc3c(c2)C(=O)N([C@H](C)CO)C[C@H](C)[C@H](CN(C)S(=O)(=O)c2cccs2)O3)cc1 4.64%
COc1ccc(S(=O)(=O)N(C)C[C@@H]2Oc3ncc(-c4ccccc4)cc3C(=O)N([C@H](C)CO)C[C@@H]2C)cc1 24% [at 21 µM]
C[C@@H]1CN([C@@H](C)CO)C(=O)c2cc(C#CCN(C)C)cnc2O[C@@H]1CN(C)S(=O)(=O)c1cn(C)cn1 15.9%
C[C@H]1CN([C@@H](C)CO)C(=O)c2cc(-c3cccc(C(=O)N(C)C)c3)cnc2O[C@@H]1CN(C)S(=O)(=O)c1ccc(F)cc1 -3.94%
